Measurements taken from PubChem BioAssay (NCATS).
Values joined by “and” are separate entries in the source; they are usually repeats but may differ in a detail not shown here. Equal values may be shown once. Results filed as inconclusive are left out. Active and inactive are the calls of the source. Unless noted, the call rests on the fitted dose curve; in most records, active means well fitted curve in the direction sought with a large enough effect; inconclusive means small, poorly fitted or top-dose-only effect, or another doubt; inactive means no such curve, though single readings can be large; an effect the other way counts as inactive or inconclusive.

Columns and labels:
[1] = Cell Viability - LYMP2-001 (AID 921); further: nearly all actives have a fitted effect of over 70% in size; further: potency means the concentration at half of the fitted maximal effect
In short: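 Human lymphoblastoid cells (Coriell), 2500 per well, were preincubated 5 hr at 37 C, then exposed to compounds in complete medium for 24 hr at 37 C. Cellular ATP was read by CellTiter-Glo luminescence; AC50 from Hill fits of concentration-response data.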

[2] = MultiTox-Fluor Cytotoxicity Assay - LYMP1-002 - Dead Cells (AID 960); further: nearly all actives have a fitted effect of over 60% in size; further: potency means the concentration at half of the fitted maximal effect
In short: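 LYMP1-002 cells 2500/well; 5 hr 37 C pre-incubation; compound 16 hr 37 C; MultiTox-Fluor reagent 60 min RT; dead-cell fluor Ex/Em 485/520. Norm. to DMSO (0%) vs 15 uM tetraoctylammonium bromide (100%); Hill AC50.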

[3] = Cell Viability - LYMP2-005 (AID 967); further: potency means the concentration at half of the fitted maximal effect
In short: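 CellTiter-Glo luminescence (cellular ATP) read-out; LYMP2-005 lymphoblastoid cells, 2500/well, 5 h pre-incubation, then 24 h compound exposure at 37 C in complete medium. Tetraoctylammonium bromide positive control; AC50 by standard Hill fit.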

[4] = Cell Viability - LYMP2-008 (AID 980); further: nearly all actives have a fitted effect of over 60% in size; further: potency means the concentration at half of the fitted maximal effect
In short: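 qHTS, human lymphoblastoid line, 2500 cells/well; 5 hr preincubation, 24 hr compound, 37 C. CellTiter-Glo ATP luminescence. AC50 via Hill equation. Tetraoctylammonium bromide positive control.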

[5] = Cell Viability - LYMP2-012 (AID 982);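 further: cellular ATP by luciferase luminescence where a drop means cytotoxicity; cells exposed to compound for one day before reading; nearly all actives have a fitted effect of over 55% in size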; further: potency means the concentration at half of the fitted maximal effect
[6] = Cell Viability - LYMP2-016 (AID 984); further: nearly all actives have a fitted effect of over 55% in size; further: potency means the concentration at half of the fitted maximal effect
In short: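 Human lymphoblastoid cells (LYMP2-016), 2500/well in complete medium, preincubated 5 hr at 37 C, then compound-treated 24 hr at 37 C. Intracellular ATP read by CellTiter-Glo luminescence after 30 min at room temperature; AC50 from Hill-equation concentration-response fits.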

[7] = Cell Viability - LYMP2-018 (AID 985);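 further: compound exposure lasted 24 hr at 37 °C; nearly all actives have a fitted effect of over 50% in size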; further: potency means the concentration at half of the fitted maximal effect
In short: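 Luminescent ATP signal (CellTiter-Glo, read after 30 min at room temperature) reports viable cells after 24 hr compound treatment at 37 C. Concentration-response data were fitted to the standard Hill equation for AC50.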

[8] = Cell Viability - LYMP2-020 (AID 986); further: nearly all actives have a fitted effect of over 55% in size; further: potency means the concentration at half of the fitted maximal effect
In short: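 Luminescent ATP signal (CellTiter-Glo, 30 min at room temperature) is the read-out after 24 h compound treatment of lymphoblastoid cells at 37 C. AC50 values come from Hill-equation fits across concentrations.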

[9] = Cell Viability - LYMP2-022 (AID 987); further: nearly all actives have a fitted effect of over 55% in size; further: potency means the concentration at half of the fitted maximal effect
In short: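 qHTS: human lymphoblastoid cells 2500/well; 5 hr 37 C; cpd added; 24 hr 37 C; CellTiter-Glo, 30 min RT; luminescence. AC50 via Hill fit; tetraoctylammonium bromide positive ctrl.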

[10] = Cell Viability - LYMP2-024 (AID 988); further: nearly all actives have a fitted effect of over 60% in size; further: potency means the concentration at half of the fitted maximal effect
In short: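 Steps: seed 2500 cells/well, 5 hr 37 C; add compound, 24 hr 37 C; add CellTiter-Glo, 30 min room temperature; read luminescence. AC50 derived by Hill modelling of concentration-dependent ATP loss.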

[11] = molecular target: Thyroid hormone receptor beta (Homo sapiens) (UniProt P10828); assay: qHTS assay for small molecule agonists of thyroid hormone receptor beta signaling (AID 588545; calls by dose curve)
Sequence of Thyroid hormone receptor beta (Homo sapiens) (P10828 whole entry, looked up): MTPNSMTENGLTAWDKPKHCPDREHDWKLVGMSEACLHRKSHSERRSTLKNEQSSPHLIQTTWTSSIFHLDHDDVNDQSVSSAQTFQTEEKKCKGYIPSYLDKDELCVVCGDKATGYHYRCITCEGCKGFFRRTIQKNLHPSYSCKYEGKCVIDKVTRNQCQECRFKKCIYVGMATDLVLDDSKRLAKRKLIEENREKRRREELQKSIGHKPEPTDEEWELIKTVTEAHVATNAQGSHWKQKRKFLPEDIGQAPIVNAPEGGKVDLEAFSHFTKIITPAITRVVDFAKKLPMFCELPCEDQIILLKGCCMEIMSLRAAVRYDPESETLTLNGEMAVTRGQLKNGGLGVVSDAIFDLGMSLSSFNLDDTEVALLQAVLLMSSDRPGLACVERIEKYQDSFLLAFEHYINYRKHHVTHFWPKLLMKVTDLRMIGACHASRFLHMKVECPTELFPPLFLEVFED
In short: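 Agonist activity was read as beta-lactamase CCF4 fluorescence (405 ex, 460/530 em), scaled between DMSO (0%) and 10 nM T3 (100%), then Hill-fitted for EC50 and efficacy. HEK 293 TR-UAS-bla cells in 2% charcoal/dextran FBS medium were exposed 18 h at 37 C.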

[12] = qHTS assay for small molecule disruptors of the mitochondrial membrane potential - 1 hr assay (AID 651754; calls by dose curve; further: on the % scale 0 is the no-effect control and ±100 the full control effect; nearly all actives have a fitted effect of over 35% in size)
In short: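 HepG2, 2,000 cells/well, overnight attachment; cpd or DMSO 1 hr, 37C/5% CO2; Mito-MPS dye 30 min, 37C; fluorescence monomer (490/535) and aggregate (540/590).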

[13] = qHTS assay for environmental chemicals that activate the Aryl hydrocarbon Receptor (AhR) signaling pathway (AID 651777); conditions: 1A2-DRE human hepatoma cells, luciferase, 24 h; activation: stronger effect = higher value; further: % of control where 0% means no effect; nearly all actives have a fitted effect of over 15% in size
In short: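 Following a 24 hr incubation with test chemicals at 37 C and 5% CO2, 1A2-DRE human hepatoma cells received One-Glo reagent; after 30 min at room temperature, luciferase output reflected CYP1A2 induction via AhR.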

[14] = qHTS assay for small molecule agonists of the antioxidant response element (ARE) signaling pathway measured by Nrf2-dependant transcriptional activity (AID 720636; active means well fitted curve in the direction sought with a large enough effect in the repeat runs; an effect the other way counts as inactive or inconclusive; further: potency means the concentration at half of the fitted maximal effect;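 on activation: HepG2 cells with an ARE-driven luciferase reporter; % of control where 0% means no effect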)
In short: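 ONE-Glo luminescence, read 30 min after reagent addition at room temperature, reflected ARE reporter activity in HepG2 cells that had been incubated with compound for 16 hr at 37 C in 1% dialyzed FBS.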

[15] = qHTS assay for small molecule antagonists of the retinoid-related orphan receptor gamma (ROR-gamma) signaling pathway - cell viability counter screen (AID 720652; active means well fitted curve in the direction sought with a large enough effect in the repeat runs; an effect the other way counts as inactive or inconclusive;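 further: compound exposure lasted 16 hr before ATP read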; further: potency means the concentration at half of the fitted maximal effect)
In short: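 Luminescence from CellTiter-Glo after 30 min at room temperature reported cellular ATP as the cytotoxicity measure. Cells were the CHO reporter line with doxycycline-induced ROR-gamma expression, exposed to compound for 16 hr at 37 C.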

[16] = molecular target: Nuclear receptor subfamily 1 group I member 2 (Rattus norvegicus) (UniProt Q9R1A7); assay: qHTS assay for small molecule activators of the rat pregnane X receptor (rPXR) signaling pathway (AID 651751; call rule not given here; further: 0% is about no effect); conditions: rPXR reporter cells, luciferase (One-Glo), 24 h
Sequence of Nuclear receptor subfamily 1 group I member 2 (Rattus norvegicus) (Q9R1A7 whole entry, looked up): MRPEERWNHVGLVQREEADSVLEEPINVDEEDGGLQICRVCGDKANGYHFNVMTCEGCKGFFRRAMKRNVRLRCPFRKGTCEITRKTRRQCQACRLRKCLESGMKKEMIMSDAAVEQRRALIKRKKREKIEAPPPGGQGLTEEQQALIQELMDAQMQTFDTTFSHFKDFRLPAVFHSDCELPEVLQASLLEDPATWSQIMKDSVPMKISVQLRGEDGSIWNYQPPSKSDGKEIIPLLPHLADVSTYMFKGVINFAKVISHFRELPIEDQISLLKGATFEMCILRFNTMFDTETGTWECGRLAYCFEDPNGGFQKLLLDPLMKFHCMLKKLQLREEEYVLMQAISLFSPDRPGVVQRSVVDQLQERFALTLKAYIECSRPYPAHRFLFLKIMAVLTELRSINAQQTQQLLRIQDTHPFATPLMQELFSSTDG

[17] = qHTS assay for small molecule activators of the human pregnane X receptor (PXR) signaling pathway (AID 720659; call rule not given here; further: 0% is about no effect)
[18] = molecular target: Nuclear receptor ROR-gamma (Homo sapiens) (UniProt P51449); assay: qHTS assay for small molecule antagonists of the retinoid-related orphan receptor gamma (ROR-gamma) signaling pathway (AID 651802); further: nearly all actives have a fitted effect of over 60% in size; further: potency means the concentration at half of the fitted maximal effect
Sequence of Nuclear receptor ROR-gamma (Homo sapiens) (P51449 whole entry, looked up): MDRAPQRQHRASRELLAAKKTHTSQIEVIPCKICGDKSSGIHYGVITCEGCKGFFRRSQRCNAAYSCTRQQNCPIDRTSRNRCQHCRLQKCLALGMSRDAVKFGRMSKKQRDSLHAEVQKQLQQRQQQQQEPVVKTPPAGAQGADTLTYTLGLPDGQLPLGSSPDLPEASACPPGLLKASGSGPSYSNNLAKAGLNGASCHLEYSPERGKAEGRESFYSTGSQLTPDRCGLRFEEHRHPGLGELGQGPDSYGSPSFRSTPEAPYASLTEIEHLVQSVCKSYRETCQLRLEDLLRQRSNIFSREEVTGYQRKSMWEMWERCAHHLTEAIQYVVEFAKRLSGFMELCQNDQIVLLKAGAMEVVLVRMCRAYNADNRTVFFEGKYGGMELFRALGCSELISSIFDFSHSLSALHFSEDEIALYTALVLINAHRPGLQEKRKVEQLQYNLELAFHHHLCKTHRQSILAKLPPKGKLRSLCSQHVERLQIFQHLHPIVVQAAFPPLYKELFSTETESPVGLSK
In short: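 CHO, TET-inducible ROR + RORE-LUC reporter, 1536-well qHTS. Compound pinned, doxycycline added, 16hr 37C/5% CO2. ONE-Glo, 30 min RT, luminescence; signal drop scored as antagonism.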

[19] = molecular target: Cytochrome P450 3A4 (Homo sapiens) (UniProt P08684); assay: qHTS Assay for Inhibitors and Substrates of Cytochrome P450 3A4 (AID 884); further: nearly all actives have a fitted effect of over 50% in size; further: potency means the concentration at half of the fitted maximal effect
Sequence of Cytochrome P450 3A4 (Homo sapiens) (P08684 whole entry, looked up): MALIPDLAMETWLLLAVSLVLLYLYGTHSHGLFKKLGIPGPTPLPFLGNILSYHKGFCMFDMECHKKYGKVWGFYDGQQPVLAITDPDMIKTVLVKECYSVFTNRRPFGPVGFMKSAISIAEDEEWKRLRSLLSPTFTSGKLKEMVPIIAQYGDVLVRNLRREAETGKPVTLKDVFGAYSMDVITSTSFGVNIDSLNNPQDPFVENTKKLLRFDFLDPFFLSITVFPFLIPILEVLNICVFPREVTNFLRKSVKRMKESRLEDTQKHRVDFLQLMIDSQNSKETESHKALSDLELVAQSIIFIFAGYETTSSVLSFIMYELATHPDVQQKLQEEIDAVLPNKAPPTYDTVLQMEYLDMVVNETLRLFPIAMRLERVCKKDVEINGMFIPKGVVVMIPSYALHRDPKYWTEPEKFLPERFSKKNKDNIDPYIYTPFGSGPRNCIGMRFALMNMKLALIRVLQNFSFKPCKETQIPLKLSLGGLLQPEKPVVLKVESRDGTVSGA
In short: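 20 nM human CYP3A4 with 25 uM Luciferin-PPXE (at KM) in 200 mM KPO4, preincubated 10 min with compound; NADPH regeneration started a 60 min RT reaction. Luciferin detected by luminescence, normalized to 57 uM ketoconazole as full inhibition.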

C=CC(=O)OCCOCCOC(=O)C=C
inactive: outcome [11] | Potency [12] | activation [13] 2.82% | Potency [15] | max response [16] 9.16% | outcome [17]
active: Potency [1] 12.6 µM | Potency [2] 25.1 µM | Potency [3] 10 µM | Potency [4] 31.6 µM | Potency [5] 12.6 µM | Potency [6] 20 µM | Potency [7] 15.8 µM | Potency [8] 15.8 µM | Potency [9] 12.6 µM | Potency [10] 12.6 µM | Potency [14] 66.8 µM

CO[C@H]1/C=C/O[C@@]2(C)Oc3c(C)c(O)c4c(O)c(c5c(c4c3C2=O)NC2(CCN(CC(C)C)CC2)N=5)=NC(=O)/C(C)=C\C=C\[C@H](C)[C@H](O)[C@@H](C)[C@@H](O)[C@@H](C)[C@H](OC(C)=O)[C@@H]1C
inactive: Potency [2] | Potency [4] | outcome [11] | Potency [12] | activation [13] -1.73% | Potency [18] | Potency [14] | Potency [15] | max response [16] 7.05%

CC/C(=C(\c1ccccc1)c1ccc(OCCN(C)C)cc1)c1ccc(O)cc1
inactive: Potency [12] | activation [13] -5.29%

ClC1=C(Cl)C(Cl)(Cl)C(Cl)=C1Cl
inactive: Potency [19] | Potency [2] | Potency [3] | outcome [11] | Potency [12] | activation [13] 0.158% and 0.426% | Potency [14] | max response [16] 3.04% and -2.94% | outcome [17]

Cc1cc(Nc2ccc(O)cc2)ccc1N
inactive: outcome [11] | Potency [14] | max response [16] -2.27% | outcome [17]
active: Potency [19] 15.8 µM | Potency [1] 31.6 µM | Potency [3] 39.8 µM | Potency [4] 50.1 µM | Potency [5] 39.8 µM | Potency [6] 50.1 µM | Potency [7] 39.8 µM | Potency [8] 39.8 µM | Potency [9] 31.6 µM | Potency [10] 25.1 µM | Potency [18] 21.1 µM

CNc1ccc(O)cc1
inactive: outcome [11] | activation [13] 7.98% | max response [16] -0.134% | outcome [17]
active: Potency [1] 3.16 µM | Potency [3] 5.01 µM | Potency [4] 7.94 µM | Potency [5] 3.98 µM | Potency [6] 7.94 µM | Potency [7] 5.01 µM | Potency [8] 3.98 µM | Potency [9] 3.16 µM | Potency [10] 2.51 µM | Potency [14] 37.6 µM

c1ccc2c(c1)ccc1cc3c(ccc4ccccc43)cc12
inactive: Potency [1] | Potency [2] | Potency [3] | Potency [4] | Potency [5] | Potency [6] | Potency [7] | Potency [8] | Potency [9] | Potency [10] | Potency [12] | Potency [15] | outcome [17]

CN(C)c1ccc(C2(c3ccc(N(C)C)cc3)OC(=O)c3cc(N(C)C)ccc32)cc1
inactive: Potency [1] | Potency [4] | Potency [5] | Potency [6] | Potency [7] | Potency [8] | Potency [9] | Potency [10] | activation [13] -0.148% | Potency [18] | Potency [14] | Potency [15] | max response [16] -2.55% | outcome [17]

O=C1OC2(c3cc(Br)c(O)c(Br)c3Oc3c2cc(Br)c(O)c3Br)c2c(Cl)c(Cl)c(Cl)c(Cl)c21
inactive: Potency [3] | Potency [6] | Potency [8] | Potency [10] | activation [13] -2.87% | Potency [18] | Potency [14]
active: Potency [19] 20 µM

O=Cc1ccc(Cl)c(Cl)c1
inactive: Potency [19] | Potency [1] | Potency [2] | Potency [3] | Potency [4] | Potency [5] | Potency [6] | Potency [7] | Potency [8] | Potency [9] | Potency [10] | outcome [11] | Potency [12] | Potency [18] | Potency [14] | Potency [15] | max response [16] -0.904% | outcome [17]

CCC(C)Nc1ccc(NC(C)CC)cc1 (centres undefined)
inactive: outcome [11] | activation [13] -3.51% | Potency [14]
active: Potency [19] 15.8 µM | Potency [1] 5.01 µM | Potency [3] 6.31 µM | Potency [4] 3.98 µM | Potency [5] 3.98 µM | Potency [6] 5.01 µM | Potency [7] 3.16 µM | Potency [8] 5.01 µM | Potency [9] 2.51 µM | Potency [10] 2 µM | Potency [18] 13.3 µM | Potency [15] 8.41 µM
